Hits are enriched below; roughly 12% of the tested compounds scored in any of these assays.
NS1 function inh: inhibitors of influenza NS1 protein function. Potency, µM (top dose mostly 46.1 µM). 270,000 compounds, 0.4% hits. AID 2326; note: actives are rising curves; nearly all actives have a fitted effect of over 50% in size
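Read-out: OD600 growth recovery of NS1-expressing budding yeast. Cells grown overnight at 30C in -URA glucose medium, washed, resuspended and diluted 1:100 in 2% galactose assay medium, pH 6.0. Same strain lacking NS1 served as positive control.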
SARS PLP yeast: blocks SARS-CoV papain-like protease in a yeast assay; 330,000 compounds, 0.19% hits; Potency, µM (doses to about 32.9 µM), actives largely listed as activators; S. cerevisiae expressing SARS-CoV PLpro, growth rescue; note: nearly all actives have a fitted effect of over 55% in size
Cycloheximide cs: counter-screen hit for Shiga toxin inhibitors, cycloheximide | cell reporter, cycloheximide protein synthesis inhibition counterscreen | max response, % | 300,000 compounds, 12% hits | AID 2314; in the data active = max response mostly above about 13%, no sharp cut-off; inactive = mostly below about 14%; note: read at 38.3 µM for the half of the compounds with a filed dose
Shiga inhibitor: inhibitors of Shiga toxin in Vero cells. 290,000 compounds, 9.2% hits. Vero cells, Shiga toxin protein synthesis inhibition reporter. AID 2315. inhibition, % at 38.7 µM; in the data active = inhibition mostly above about 28%, no sharp cut-off; inactive = mostly below about 43%
Large screens that a line does not name were inactive. Unless noted, calls come from the whole dose curve.

CCCC[C@]12Cc3cc(C#N)ccc3C(O1)c1c(c3cc(F)ccc3oc1=O)O2	none
c1ccc2[nH]c(-c3ccncc3)nc2c1	Cycloheximide cs 19, Shiga inhibitor 68
CC(NC(=O)c1cc(COc2cccc(C(F)(F)F)c2)on1)c1nccs1 (stereo not given)	Cycloheximide cs 42.6, Shiga inhibitor 56.8
Cc1cccc(-c2cc3nc4c(c(NCc5ccco5)n3n2)CCCC4)c1	Cycloheximide cs 57, Shiga inhibitor 126
Cc1cc2c(s1)c1cnn(Cc3c(F)cccc3F)c(=O)c1n2C	none (no result: NS1 function inh, SARS PLP yeast)
CCOC(=O)c1cc(NC(=O)N2CCCc3ccccc32)c(C)nc1C	Cycloheximide cs 20
O=C(CN1CCSCC1)N/N=C/c1cccc(Cl)c1	Cycloheximide cs 14.6 (no result: NS1 function inh)
Cc1ccc(C)c(-c2nc3cc(N)ccc3o2)c1	Shiga inhibitor 27.6
COC(=O)C(C)Oc1cc(OC(C)C(=O)OC)c2c(C)c(Cl)c(=O)oc2c1 (stereo not given)	none (no result: NS1 function inh)
CC(C)C(NC(=O)C(NC(=O)C1OC2OC(C)(C)OC2C2OC(C)(C)OC12)C(C)C)C(=O)O (stereo not given)	Cycloheximide cs 15, Shiga inhibitor 31
COc1ccc(C(=O)N/N=C/c2cccnc2)cc1	Cycloheximide cs 29, Shiga inhibitor 54
O=C(C1CCN(S(=O)(=O)c2ccc(Cl)cc2)CC1)N1CCC1	none (no result: NS1 function inh, Cycloheximide cs, Shiga inhibitor)
Cc1ccc(N2C(=O)/C(=C/c3ccco3)SC2=S)cc1	Cycloheximide cs 16
CC(N=Cc1cccc(O)c1O)c1ccccc1 (stereo not given)	none
CCOC(=O)C1(Cc2ccccc2C(F)(F)F)CCN(CC2CC2)CC1	none
CC(=O)N1CCC(N(C(=O)Nc2ccc(C)c(C)c2)C2CCCC2)CC1	Cycloheximide cs 14
O=C(N/N=C/c1ccc([N+](=O)[O-])cc1)c1cccc2cc[nH]c12	Cycloheximide cs 16.1 (no result: NS1 function inh)
O=C(c1cc(-c2ccc(O)cc2)on1)N1CCCC1	Cycloheximide cs 37, Shiga inhibitor 97
CCc1cccc2sc(N3CCN(C(=O)c4ccc([N+](=O)[O-])o4)CC3)nc12	none (no result: NS1 function inh, Cycloheximide cs, Shiga inhibitor)
Cc1cc(C(=O)COc2ccc(-c3nnco3)cc2)c(C)n1Cc1ccccc1	Cycloheximide cs 17
O=C(CCc1nc2ccccc2c(=O)[nH]1)NNC(=O)COc1ccc(Br)cc1	none (no result: NS1 function inh, Cycloheximide cs, Shiga inhibitor)
CC1CCCCN1C(=O)c1cc2c(=O)n3ccccc3nc2s1 (stereo not given)	Shiga inhibitor 52
OCCN=c1cc(-c2ccccc2)oc2ccc(Cl)cc12	Cycloheximide cs 52.4, Shiga inhibitor 189.7
COc1ccccc1N=c1oc2cc(O)ccc2cc1C(N)=O	Cycloheximide cs 14
CCOC(=O)c1cnc2ccc(Br)cc2c1NCCO	none (no result: SARS PLP yeast)
Cc1ccc(C2CN=NC23CCc2ccccc2C3=O)cc1 (stereo not given)	Cycloheximide cs 47, Shiga inhibitor 173
COc1cc(-c2nnc(CSc3nnc(Nc4ccc(Oc5ccccc5)cc4)s3)o2)cc(OC)c1OC	Cycloheximide cs 15
Fc1ccc(C2=CSC3=NCCN23)cc1	none
CCc1ccc2[nH]c(=O)c(CN(CC3CCCO3)C(=S)NCc3ccco3)cc2c1 (stereo not given)	Cycloheximide cs 22.2
Cc1cc(CN(C)C(=O)c2ccc3nc(Cc4ccccc4F)oc3c2)n[nH]1	none
Cc1ccc(S(=O)(=O)N/N=C\c2ccc3c(c2)OCO3)cc1C	none
CC(NC(=O)CS(=O)(=O)c1ccccc1)c1ccccc1 (stereo not given)	none
O=C(CN1C(=O)CCC1=O)Nc1cccc(NC(=O)CN2C(=O)CCC2=O)c1	none (no result: NS1 function inh)
O=S(=O)(c1ccc(F)cc1)c1nc(-c2ccccc2)oc1N1CCOCC1	none
c1ccc(CSc2nnc(-c3cccs3)o2)cc1	Cycloheximide cs 46, Shiga inhibitor 101
CC1(C)Cc2c(cnn2-c2ccc(F)cc2)C(NC(=O)C(C)(C)O)C1 (stereo not given)	none
CNC(=S)N(C1=NCC(c2ccc([N+](=O)[O-])cc2)S1)c1ccccc1 (stereo not given)	Cycloheximide cs 39, Shiga inhibitor 56
Cc1cc(N2CCN(C3CCCC3)CC2)n2ncc(-c3ccccc3)c2n1	none
NC(=O)CSc1nc(-c2ccccc2Cl)ns1	Cycloheximide cs 45, Shiga inhibitor 19
CC1CN(CCc2ccccc2)c2nc3c(c(=O)n(C)c(=O)n3C)n2C1 (stereo not given)	none
O=C(NC(=S)NCC1COc2ccccc2O1)c1ccccc1 (stereo not given)	none
O=C(Nc1nccc(-c2cccs2)n1)c1cccs1	Cycloheximide cs 31, Shiga inhibitor 67
Cc1cc(Br)ccc1NC(=O)C1C2CCC(O2)C1C(=O)O (stereo not given)	none
CCOC(=O)c1nc2sc3c(c2c(=O)[nH]1)CCC(C)C3 (stereo not given)	none
c1ccc(-c2cnc(-c3ccccc3)nc2)cc1	Cycloheximide cs 68.7, Shiga inhibitor 88.2
CC(=O)N1SC(N)=NC1c1ccccc1 (stereo not given)	Shiga inhibitor 64.4
CN(C)c1ccnc(N(Cc2ccccc2)Cc2ccccc2)c1C#N	Cycloheximide cs 29, Shiga inhibitor 50
COc1cc(-c2nnc(SCC(=O)N3CCOCC3)o2)cc(OC)c1OC	none
Nc1nonc1-c1nc2ccccc2n1CC(=O)N/N=C/c1ccc(-c2cccc(C(=O)O)c2)o1	Cycloheximide cs 34, Shiga inhibitor 70 (no result: NS1 function inh)
COc1ccc(-c2cn(Cc3ccc(C)cc3)nn2)cc1	Cycloheximide cs 55, Shiga inhibitor 79
C=CCNC(=S)NC(=O)c1ccc(C)c(Br)c1	Cycloheximide cs 38.3, Shiga inhibitor 100.0
Cc1cc(C(=O)COC(=O)c2ccc(F)cc2)c(C)n1C	none (no result: NS1 function inh, Cycloheximide cs, Shiga inhibitor)
c1cc(CSc2nnc(-c3ccc4c(c3)OCO4)o2)ccn1	Cycloheximide cs 44, Shiga inhibitor 88
N/C(=N\c1nc2ccccc2o1)NC(=O)c1ccc([N+](=O)[O-])cc1	none
COc1ccc(C2=NN(CC(=O)Nc3ccccc3C)C(=O)CC2)cc1	Cycloheximide cs 12
Cc1cc(C=C2C(=O)c3ccccc3C2=O)c(C)n1-c1cccc(C(=O)O)c1	Cycloheximide cs 43, Shiga inhibitor 104 (no result: NS1 function inh)
O=C(c1cc(F)c(F)c(F)c1F)N1CCN(Cc2ccc3c(c2)OCO3)CC1	none
Cc1ccc(N=C2NC(=O)S/C2=C\c2ccco2)cc1	Cycloheximide cs 18, Shiga inhibitor 49
CCN(CC)c1ccc2c(c1)CCCN2	SARS PLP yeast 12.6µM
Cc1ccccc1CN1CCN(c2nc3ccccc3s2)CC1	Cycloheximide cs 50.9, Shiga inhibitor 62.9
CC1=C(C)CC(C(=O)NNC(=O)c2cccc(Cl)c2)C(C(=O)O)C1 (stereo not given)	Cycloheximide cs 37, Shiga inhibitor 50
CCN(Cc1ccccc1)C(=O)CC(=O)N(CC)Cc1ccccc1	none
O=C(Nc1ccc(NC(=O)c2ccccc2F)cc1)c1cccs1	none (no result: NS1 function inh, Cycloheximide cs, Shiga inhibitor)

Bioassay records from PubChem.
